The text below walks through data of PubChem BioAssay.

What is called remaining activity is the signal under treatment as a percentage of the control signal. Usually AC50 stands for the midpoint of the concentration-response curve, whichever way the signal moves.

The nature of test [1]: stimulators of insulin release from INS-1E, primary screen, cell-based, 5 mM glucose, NPC library (AID 1117329;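 active = compound raises insulin release from rat beta cells at 5 mM glucose, no numeric limit stated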). The note with it: rat INS-1E insulin secretion, at 10 µM, stronger effect = higher value.
Test [2] can be described thus: growth inhibition of GSK3B-pretreated HCT116 cells – cell-based, CellTiter-Glo, 0.2 to 20 µM (AID 1117336;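 active = compounds lowering colon cancer cell viability after pretreatment blocking the GSK3B kinase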). The note with it: HCT116 viability after GSK3B inhibitor, at 20 µM, stronger effect = higher value. On the technique in general: ATP-based viability assays read luminescence as a measure of living cells.
A short description of test [3]: inhibition of endothelial tube formation, primary screen, imaging, VEGF stimulated, CD31 staining, tube area, NPC library (AID 1117340;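 active = compound that reduces growth-factor-driven endothelial tube area in a mixed cell culture, no cutoff stated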). Conditions: VEGF-stimulated ADSC/ECFC co-culture, at 10 µM, stronger effect = higher value.
Test [4] can be described thus: glucagon-like peptide 1 release enhancers, primary assay, NCI-H716 cell line, NPC library (AID 1117341;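 active = compound raises GLP1 secretion from the human gut endocrine cells, with no numeric limit stated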). Conditions: NCI-H716 cells, at 10 µM, stronger effect = higher value.
Test [5] is described as follows: HCT116 colon cancer cell growth inhibition, primary screen, CellTiter-Glo luminescence, NPC library (AID 1117342;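 active = compounds that lower survival of HCT116 colon cancer cells in the luminescence readout, no numeric limit stated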). Conditions: at 20 µM (top of the series).
Test [6] in a line: CellTiter-Glo luminescent readout of SW480 viability loss, NPC library primary (AID 1117343;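 active = compounds that lower viability of the colon cancer cells in the luminescence readout, with no numeric limit stated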). The note with it: CellTiter-Glo luminescence; at 20 µM (top of the series).
Test [7] is described as follows: decreased DLD-1 cellular survival, CellTiter-Glo luminescent readout, NPC compound collection, primary HTS (AID 1117346;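 active = compounds that lower survival of DLD-1 colon cancer cells in the luminescence readout, no cutoff given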). Conditions: DLD-1 viability, CellTiter-Glo luminescence; at 20 µM (top of the series).
Test [8] is described as follows: differential killing of epithelial or mesenchymal cells, primary screen, imaging, PC-3E GFP, TEM4-18 mCherry, co-culture (AID 1345086;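 active = compounds killing one labelled cell type while sparing the other, by normalised counts and ratio limits, not self-fluorescent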;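 for all read-outs here: cells exposed to compound for 72 h before imaging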;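 for red/green cell ratio (normalised): normalised mesenchymal count divided by normalised epithelial count so high means epithelial killing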). The note with it: imaging cell counts, at 1 µM; for red/green cell ratio (normalised): actives lie on both sides, counts scaled to control wells, 1 = unselective.
Test [9] has as its system Aerobactin synthetase IucA (Klebsiella pneumoniae). The experiment in a line: IucA aerobactin synthetase inhibitors, biochemical, Tocris library, absorbance (AID 1345561; call rule not given here;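 note: 100% = enzyme without compound and 0% = no enzyme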). Conditions: purified IucA enzyme assay, absorbance (OD) read-out; stronger effect = lower value;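 tested at 8 µM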.
Test [10] in a line: growth inhibition of DIPG glioma cells, dose response, cell-based, SU-DIPG-XVII, MIPE5.0, CellTiter-Glo, qHTS (AID 1347060; cut-off not given, nearly all actives have AC50 up to about 26 µM;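 for AC50: cells exposed to compound for 48 hours before viability readout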). Conditions: SU-DIPG-XVII viability, CellTiter-Glo ATP luminescence.
The nature of test [11]: growth inhibition of DIPG glioma cells, dose response, cell-based, SU-DIPG-XIII, MIPE4.0, CellTiter-Glo, qHTS (AID 1347061; cut-off not given, nearly all actives have AC50 up to about 37 µM;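 note: cells exposed to compound for 48 hours before readout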). The note with it: SU-DIPG-XIII viability, CellTiter-Glo ATP luminescence.
The nature of test [12]: growth inhibition of DIPG glioma cells, dose response, cell-based, JHH-DIPG-1, MIPE4.0, CellTiter-Glo, qHTS (AID 1347062; cut-off not given, nearly all actives have AC50 up to about 27 µM;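 for AC50: cells exposed to compound for two days before readout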). The note with it: JHH-DIPG-1 viability, CellTiter-Glo ATP luminescence.
Test [13] can be described thus: growth inhibition of DIPG glioma cells, dose response, cell-based, SU-DIPG-IV, MIPE4.0, CellTiter-Glo, qHTS (AID 1347063; cut-off not given, nearly all actives have AC50 up to about 30 µM;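 note: compound exposure lasted 48 hours before the viability readout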). Conditions: SU-DIPG-IV viability, CellTiter-Glo ATP luminescence.
Test [14] can be described thus: growth inhibition of DIPG glioma cells, dose response, cell-based, SU-DIPG-XIII, MIPE5.0, CellTiter-Glo, qHTS (AID 1347064).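 For AC50: cells exposed to compound for 48 hours before the viability read.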 Conditions: SU-DIPG-XIII viability, CellTiter-Glo ATP luminescence.
[15] abbreviates: measured here: epithelial PC-3E GFP cell survival.
[16] abbreviates: measured here: mesenchymal TEM4-18 mCherry cell survival.

Several values for one entry are separate records, joined by “and”; a condition that tells them apart may be missing. Equal entries are not always repeated. Inconclusive results are not listed. Activity calls are given as the source filed them. Unless noted, no cut-off is given here; in the data, nearly all actives have AC50 up to about 23 µM.

Take `Cc1cc2c(C(C)C)c(O)c(O)c(C=O)c2c(O)c1-c1c(C)cc2c(C(C)C)c(O)c(O)c(C=O)c2c1O`: the insulin secretion stimulation in test [1] is 0.5% (inactive). In addition, the viability decrease in test [2] was 82% (active). Moreover, in test [3], the tube area decrease is 110% (active). Besides, in [4], the GLP1 secretion stimulation was 76.4% (active). Further, in test [5], the inhibition of viability is 91.7% (active). Further, the viability decrease (inhibition) in [6] is 108% (active); in test [7], 64.1% (active). Also, in test [8], the red/green cell ratio (normalised) is 0.91 (inactive). Besides, the normalised cell number was determined as 1.04 in [8] (setting [15]) and 0.95 in test [8] (setting [16]). Further, in test [9], the remaining activity was 103% (inactive). The AC50 is 7.42 µM (active) in test [10]; 23.5 µM (active) in test [11]; 18.7 µM (active) in [12]; 18.7 µM (active) in test [13]; 10.5 µM (active) in test [14].
Consider `COc1cc2c(N3CCN(C(=O)Nc4ccc(OC(C)C)cc4)CC3)ncnc2cc1OCCCN1CCCCC1`, for which the insulin secretion stimulation in [1] is 7% (inactive). The viability decrease in test [2] was 75.1% (active). The tube area decrease in test [3] was 11% (inactive). The GLP1 secretion stimulation in test [4] was 11.5% (inactive). The inhibition of viability in test [5] was 93.9% (active). In addition, the viability decrease (inhibition) in test [6] was 38.5% (inactive); in [7], 10.1% (inactive). The red/green cell ratio (normalised) in [8] was 1.13 (inactive). The normalised cell number turned out to be 1.09 in [8] (setting [15]) and 1.23 in test [8] (setting [16]). The compound was called inactive in test [10], in [11] and in test [14].
Take `O=NN(CCCl)C(=O)NC1CCCCC1`: the insulin secretion stimulation in [1] is -0.3% (inactive). The viability decrease in [2] is 11.8% (inactive). The tube area decrease in [3] is 56.7% (active). Also, the GLP1 secretion stimulation in [4] is -0.1% (inactive). For the same compound, the inhibition of viability in test [5] is -0.2% (inactive). The viability decrease (inhibition) in test [6] is 57.8% (active); in test [7] it was 3.5% (inactive). Further, the red/green cell ratio (normalised) in [8] was 1.11 (inactive). Besides, the figures for the normalised cell number in [8] (setting [15]) and in [8] (setting [16]) were 1.04 and 1.15, respectively. In addition, the compound was called inactive in test [10], in test [11], in [12] and in test [14].
`CNC[C@H](O)[C@@H](O)[C@H](O)[C@H](O)CO`: in test [1], the insulin secretion stimulation is 0.7% (inactive). Besides, in [2], the viability decrease is -9.2% (inactive). In addition, the tube area decrease in [3] was -17.1% (inactive). Also, in test [4], the GLP1 secretion stimulation was 10.1% (inactive). In addition, the inhibition of viability in [5] is 4.6% (inactive). The results for the viability decrease (inhibition) in test [6] and in [7] were 0.6% (inactive) and 15.4% (inactive), respectively. For the same compound, in test [8], the red/green cell ratio (normalised) is 0.7 (inactive). The results for the normalised cell number in test [8] (setting [15]) and in test [8] (setting [16]) were 1.19 and 0.84, respectively. Further, the result in test [10], in test [11], in [13] and in test [14] was inactive.
On to `CN(C)c1ccc2nc3ccc(=[N+](C)C)cc-3sc2c1`, for which, in test [1], the insulin secretion stimulation is -1.1% (inactive). Further, the viability decrease in [2] was 98.6% (active). Besides, the tube area decrease in [3] was 103% (active). Also, the GLP1 secretion stimulation in test [4] is 280% (active). Also, in test [5], the inhibition of viability was 97.8% (active). For the same compound, the viability decrease (inhibition) in test [6] is 65.3% (active); in test [7] it was 44.2% (inactive). Also, in test [8], the red/green cell ratio (normalised) was 0.68 (inactive). The normalised cell number is 0.15 in test [8] (setting [15]) and 0.1 in [8] (setting [16]). Moreover, the AC50 in test [10] is 5.9 µM (active); in [11], 4.69 µM (active); in [12], 2.96 µM (active); in [13] it was 5.9 µM (active); in test [14], 2.63 µM (active).
For `CCOC(=O)O[C@]1(C(=O)OCCl)CC[C@H]2[C@@H]3CCC4=CC(=O)C=C[C@]4(C)[C@H]3[C@@H](O)C[C@@]21C`, the insulin secretion stimulation in test [1] is 7% (inactive). Moreover, in test [2], the viability decrease was 12.3% (inactive). In [3], the tube area decrease is -0.4% (inactive). The GLP1 secretion stimulation in test [4] is 0.9% (inactive). Also, in test [5], the inhibition of viability is 3.1% (inactive). The viability decrease (inhibition) in test [6] is 0.5% (inactive); in [7], 21.9% (inactive). Besides, the compound was classed as inactive in [10], in test [11], in test [12] and in test [14].
`COc1ncnc(NS(=O)(=O)c2ccc(N)cc2)c1OC`: the insulin secretion stimulation in test [1] is 0.1% (inactive). For the same compound, the viability decrease in test [2] was -6.5% (inactive). For the same compound, the tube area decrease in test [3] is -10.7% (inactive). Moreover, in test [4], the GLP1 secretion stimulation is 8.3% (inactive). The inhibition of viability in test [5] was -1.93% (inactive). Besides, the viability decrease (inhibition) in test [6] is -16.8% (inactive); in test [7], -22.2% (inactive). For the same compound, the red/green cell ratio (normalised) in test [8] is 1.18 (inactive). The normalised cell number worked out at 0.5 in [8] (setting [15]) and 0.6 in test [8] (setting [16]). Further, the call in [10], in test [11], in test [12], in [13] and in [14] was inactive.
In the case of `Cc1cnc(C(=O)O)c[n+]1[O-]`, in [1], the insulin secretion stimulation is 3.6% (inactive). Besides, in test [2], the viability decrease was -16.5% (inactive). Further, the tube area decrease in test [3] was 9.6% (inactive). Moreover, in test [4], the GLP1 secretion stimulation was -4.7% (inactive). Besides, the inhibition of viability in test [5] is 3% (inactive). The figures for the viability decrease (inhibition) in test [6] and in test [7] were 14.8% (inactive) and -0.8% (inactive), respectively. For the same compound, the red/green cell ratio (normalised) in test [8] is 0.76 (inactive). In addition, the normalised cell number in [8] (setting [15]) turned out to be 1.32; in [8] (setting [16]), 1. For the same compound, the compound was classed as inactive in [10], in [11], in [12], in test [13] and in [14].
Turning to `Cc1cn[nH]c1`, the insulin secretion stimulation in [1] is 0.4% (inactive). In test [2], the viability decrease is 20.3% (inactive). Besides, the tube area decrease in test [3] is 4.6% (inactive). For the same compound, the GLP1 secretion stimulation in test [4] was 1.6% (inactive). For the same compound, in [5], the inhibition of viability was 0.47% (inactive). In addition, the viability decrease (inhibition) in test [6] was 19.8% (inactive); in test [7], 2% (inactive). The red/green cell ratio (normalised) in test [8] was 0.92 (inactive) and 0.9 (inactive). Also, the normalised cell number is 0.94 and 1.1 in [8] (setting [15]); 0.86 and 0.99 in test [8] (setting [16]). Further, the result in [10] and in test [14] was inactive. The AC50 in [12] was 0.105 µM (active); in [13], 3.32 µM (active).
